Our source for the binding signal values is article PMC12820563, “FoxP3 forms a head-to-head dimer in vivo and stabilizes its multimerization on adjacent microsatellites”.

Whole data set: some 16,000 sequences, median “rpm ratio (pull-down/input)” near 0.94, cut for the highest 2% near 1.7. Shown is part of a subset that was picked to be rich in the highest values.

The target in this test is T1, MBP-FoxP1dN (Mus musculus, UniProt P58462 326-579).
T1 sequence: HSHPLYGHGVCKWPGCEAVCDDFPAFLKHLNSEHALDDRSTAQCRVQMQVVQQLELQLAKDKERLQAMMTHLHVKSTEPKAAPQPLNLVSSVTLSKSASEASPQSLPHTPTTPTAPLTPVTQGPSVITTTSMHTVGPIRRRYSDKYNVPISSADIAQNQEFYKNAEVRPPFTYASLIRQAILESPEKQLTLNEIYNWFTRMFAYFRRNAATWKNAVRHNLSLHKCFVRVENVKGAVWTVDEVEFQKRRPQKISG
The experiment in a line: PD-seq (MBP pull-down with sequencing); 20 mM Tris-HCl pH 7.5, 100 mM NaCl, 1.5 mM MgCl2, 0.4 uM protein, 0.1 uM dsDNA library, 30 min, room temperature, amylose pull-down; high values mean tight binding. The settings on record: protein: recombinant; tags: His6-MBP; chain copies: 2; dsDNA, one strand shown. The method, boiled down:
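His6-MBP-tagged mouse FoxP3 or FoxP1 fragment lacking the N-terminus, expressed in E. coli, was mixed at 0.4 µM with 0.1 µM Klenow-filled double-stranded degenerate DNA library. Incubation was 30 min at room temperature in Tris pH 7.5 buffer with NaCl and MgCl2. Complexes were caught on amylose resin and washed three times; DNA was released with proteinase K, PCR-barcoded and Illumina-sequenced. Binding is reads-per-million enrichment, pull-down over input, with replicates pooled.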
Consider “GATGATTGTTCTCCCAGCTGATGAATTCAGACGTTCGAGTAAACAAATTTTCCTAATCTTTCTGTTCAAGCGCCATCTAC”, for which the binding signal is 0.787 RPM ratio (pull-down/input).

Turning to “GATGATTGTTCTCCCAGCTGATGAATTTTCGCGATCGAGTAAACAAATTTTCCTAATCTTTCTGTTCAAGCGCCATCTAC”, the binding signal was 0.884 RPM ratio (pull-down/input).

Regarding “GATGATTGTTCTCCCAGCTGATGAATTGTGTATATCGAGTAAACAAATTTTCCTAATCTTTCTGTTCAAGCGCCATCTAC”, the binding signal is 1.9 RPM ratio (pull-down/input).

For “GATGATTGTTCTCCCAGCTGATGAATTGTTGATCTCGAGTAAACAAATTTTCCTAATCTTTCTGTTCAAGCGCCATCTAC”, the binding signal was 2.06 RPM ratio (pull-down/input).

For the sequence “GATGATTGTTCTCCCAGCTGATGAATTCTCTGGCTCGAGTAAACAAATTTTCCTAATCTTTCTGTTCAAGCGCCATCTAC”, the binding signal is 0.769 RPM ratio (pull-down/input).

Take “GATGATTGTTCTCCCAGCTGATGAATTTCTATACTCGAGTAAACAAATTTTCCTAATCTTTCTGTTCAAGCGCCATCTAC”: the binding signal is 0.903 RPM ratio (pull-down/input).

Regarding “GATGATTGTTCTCCCAGCTGATGAATTAGCACCGTCGAGTAAACAAATTTTCCTAATCTTTCTGTTCAAGCGCCATCTAC”, the binding signal is 0.962 RPM ratio (pull-down/input).

Consider “GATGATTGTTCTCCCAGCTGATGAATTTCCGGAATCGAGTAAACAAATTTTCCTAATCTTTCTGTTCAAGCGCCATCTAC”, for which the binding signal is 0.872 RPM ratio (pull-down/input).

Turning to “GATGATTGTTCTCCCAGCTGATGAATTCCTATTTTCGAGTAAACAAATTTTCCTAATCTTTCTGTTCAAGCGCCATCTAC”, the binding signal was 1.86 RPM ratio (pull-down/input).

In the case of “GATGATTGTTCTCCCAGCTGATGAATTGCGATGCTCGAGTAAACAAATTTTCCTAATCTTTCTGTTCAAGCGCCATCTAC”, the binding signal is 1.2 RPM ratio (pull-down/input).

As for “GATGATTGTTCTCCCAGCTGATGAATTCTGCGCGTCGAGTAAACAAATTTTCCTAATCTTTCTGTTCAAGCGCCATCTAC”, the binding signal was 0.978 RPM ratio (pull-down/input).

Take “GATGATTGTTCTCCCAGCTGATGAATTTGACTTGTCGAGTAAACAAATTTTCCTAATCTTTCTGTTCAAGCGCCATCTAC”: the binding signal is 0.82 RPM ratio (pull-down/input).

On to “GATGATTGTTCTCCCAGCTGATGAATTAATTCAATCGAGTAAACAAATTTTCCTAATCTTTCTGTTCAAGCGCCATCTAC”, for which the binding signal was 0.961 RPM ratio (pull-down/input).

In the case of “GATGATTGTTCTCCCAGCTGATGAATTAAGATCTTCGAGTAAACAAATTTTCCTAATCTTTCTGTTCAAGCGCCATCTAC”, the binding signal was 0.868 RPM ratio (pull-down/input).

With “GATGATTGTTCTCCCAGCTGATGAATTCACCACATCGAGTAAACAAATTTTCCTAATCTTTCTGTTCAAGCGCCATCTAC”, the binding signal is 1.12 RPM ratio (pull-down/input).

As for “GATGATTGTTCTCCCAGCTGATGAATTGAACTAATCGAGTAAACAAATTTTCCTAATCTTTCTGTTCAAGCGCCATCTAC”, the binding signal is 0.992 RPM ratio (pull-down/input).

For the sequence “GATGATTGTTCTCCCAGCTGATGAATTTGGTTTATCGAGTAAACAAATTTTCCTAATCTTTCTGTTCAAGCGCCATCTAC”, the binding signal was 1.32 RPM ratio (pull-down/input).

With “GATGATTGTTCTCCCAGCTGATGAATTCTGTGTATCGAGTAAACAAATTTTCCTAATCTTTCTGTTCAAGCGCCATCTAC”, the binding signal was 1.79 RPM ratio (pull-down/input).

“GATGATTGTTCTCCCAGCTGATGAATTCTGAATATCGAGTAAACAAATTTTCCTAATCTTTCTGTTCAAGCGCCATCTAC”: the binding signal is 0.974 RPM ratio (pull-down/input).

For the sequence “GATGATTGTTCTCCCAGCTGATGAATTTGCATGATCGAGTAAACAAATTTTCCTAATCTTTCTGTTCAAGCGCCATCTAC”, the binding signal is 1.05 RPM ratio (pull-down/input).

“GATGATTGTTCTCCCAGCTGATGAATTATTTGTTTCGAGTAAACAAATTTTCCTAATCTTTCTGTTCAAGCGCCATCTAC”: the binding signal was 2.21 RPM ratio (pull-down/input).

As for “GATGATTGTTCTCCCAGCTGATGAATTTATGCAGTCGAGTAAACAAATTTTCCTAATCTTTCTGTTCAAGCGCCATCTAC”, the binding signal is 1.11 RPM ratio (pull-down/input).

As for “GATGATTGTTCTCCCAGCTGATGAATTGGTGTTTTCGAGTAAACAAATTTTCCTAATCTTTCTGTTCAAGCGCCATCTAC”, the binding signal is 2.65 RPM ratio (pull-down/input).

With “GATGATTGTTCTCCCAGCTGATGAATTAATAATCTCGAGTAAACAAATTTTCCTAATCTTTCTGTTCAAGCGCCATCTAC”, the binding signal was 1.06 RPM ratio (pull-down/input).

As to “GATGATTGTTCTCCCAGCTGATGAATTCAACTCGTCGAGTAAACAAATTTTCCTAATCTTTCTGTTCAAGCGCCATCTAC”, the binding signal is 0.869 RPM ratio (pull-down/input).

“GATGATTGTTCTCCCAGCTGATGAATTGTATTCTTCGAGTAAACAAATTTTCCTAATCTTTCTGTTCAAGCGCCATCTAC”: the binding signal was 1.26 RPM ratio (pull-down/input).

On to “GATGATTGTTCTCCCAGCTGATGAATTGGTGTCGTCGAGTAAACAAATTTTCCTAATCTTTCTGTTCAAGCGCCATCTAC”, for which the binding signal is 1.04 RPM ratio (pull-down/input).

Consider “GATGATTGTTCTCCCAGCTGATGAATTGTCATCATCGAGTAAACAAATTTTCCTAATCTTTCTGTTCAAGCGCCATCTAC”, for which the binding signal is 1.34 RPM ratio (pull-down/input).

Consider “GATGATTGTTCTCCCAGCTGATGAATTCTGGGCTTCGAGTAAACAAATTTTCCTAATCTTTCTGTTCAAGCGCCATCTAC”, for which the binding signal is 0.843 RPM ratio (pull-down/input).

On to “GATGATTGTTCTCCCAGCTGATGAATTTTTATTCTCGAGTAAACAAATTTTCCTAATCTTTCTGTTCAAGCGCCATCTAC”, for which the binding signal was 1.06 RPM ratio (pull-down/input).

Turning to “GATGATTGTTCTCCCAGCTGATGAATTGTTTTGATCGAGTAAACAAATTTTCCTAATCTTTCTGTTCAAGCGCCATCTAC”, the binding signal is 2.01 RPM ratio (pull-down/input).

Consider “GATGATTGTTCTCCCAGCTGATGAATTATCTAGATCGAGTAAACAAATTTTCCTAATCTTTCTGTTCAAGCGCCATCTAC”, for which the binding signal was 0.863 RPM ratio (pull-down/input).
